# Reference: the supplement of paper PMC8728848
# Many of the other results were omitted from the sample, so the strongest signals are more common in it than they were.
# B1: HA-00510 (Pseudomonas aeruginosa), Q02V39_PSEAB (protein)
# chain: GVPIVNIATPNGAGLSNNHFRDYNVGANGLILNNATGKTQGTQLGGIILGNPNLKGQAAQVILNQVTGGNRSTLAGYTEVAGQSARVIVANPHGITCQGCGFINTPRATLTTGKPIMDGQRLERFQVDGGDIVVEGAELNVGNLEQFDLITRSAKLNAKLYAKNLNIVTGRNDVQADSLQATPRAADGSEKPQLAIDSSALGGMYAGAIRLVGTEQGVGVKLAGDMAASGGDIRIDASGKLSLAQASSQGDLKIAAQAVELNGKTYAGGSAEIRSAEELVNRQS
# B2: SSA (Sclerotinia sclerotiorum), A7XUK7 (protein)
# chain: MGFKGVGTYEIVPYQAPSLNLNAWEGKLEPGAVVRTYTRGDKPSDNAKWQVALVAGSGDSAEYLIINVHSGYFLTATKENHIVSTPQISPTDPSARWTIKPATTHQYEVFTINNKVSELGQLTVKDYSTHSGADVLSASAKTADNQKWYFDAK
# Tests used:
# Experiment in all cases: glycan array binding signal (z-score within array); higher = stronger binding
# Conditions in all cases: glycan notation: IUPAC condensed, linker removed
# [1] = target: Fuc(a1-2)Gal(b1-4)GlcNAc
# Method in brief: (§1)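 The Consortium for Functional Glycomics database supplied 3228 glycan arrays, of which those lacking an available protein sequence were dropped. The binding signal, a within-array Z-score, was averaged across arrays of the same protein sequence and across linkers. Negative scores can be read as non-binding.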
# [2] = target: Fuc(a1-2)Gal(b1-4)GlcNAc(b1-2)[Fuc(a1-2)Gal(b1-4)GlcNAc(b1-4)]Man(a1-3)[Fuc(a1-2)Gal(b1-4)GlcNAc(b1-2)Man(a1-6)]Man(b1-4)GlcNAc(b1-4)GlcNAc
# Method in brief: as §1
# [3] = target: Fuc(a1-2)Gal(b1-4)[Fuc(a1-3)]GlcNAc
# Method in brief: as §1
# [4] = target: Fuc(a1-2)Gal6S(b1-3)GlcNAc
# Method in brief: as §1
# [5] = target: Fuc(a1-2)[Gal(a1-3)]Gal(b1-3)GlcNAc(b1-6)GalNAc
# Method in brief: as §1
# [6] = target: Fuc(a1-2)[Gal(a1-4)]Gal(b1-4)GlcNAc
# Method in brief: as §1
# [7] = target: Fuc(a1-2)[GalNAc(a1-3)]Gal(b1-3)GlcNAc(b1-3)GalNAc
# Method in brief: as §1
# [8] = target: Fuc(a1-3)GlcNAc
# Method in brief: as §1
# [9] = target: Gal(a1-3)Gal(b1-4)GlcNAc
# Method in brief: as §1
# [10] = target: Gal(a1-3)[Gal(a1-4)]Gal(b1-4)GlcNAc
# Method in brief: as §1
# [11] = target: Gal(b1-2)Gal
# Method in brief: as §1
# [12] = target: Gal(b1-3)GlcNAc(b1-3)Gal(b1-4)GlcNAc(b1-6)[Gal(b1-3)GlcNAc(b1-3)]Gal(b1-4)Glc
# Method in brief: as §1
# [13] = target: Gal(b1-4)GlcNAc(b1-2)Man(a1-3)Man(b1-4)GlcNAc(b1-4)GlcNAc
# Method in brief: as §1
# [14] = target: Gal(b1-4)GlcNAc(b1-2)[Gal(b1-4)GlcNAc(b1-4)]Man(a1-3)[GlcNAc(b1-4)][Gal(b1-4)GlcNAc(b1-2)[Gal(b1-4)GlcNAc(b1-6)]Man(a1-6)]Man(b1-4)GlcNAc(b1-4)GlcNAc
# Method in brief: as §1
# [15] = target: Gal(b1-4)GlcNAc(b1-3)Gal(b1-4)GlcNAc(b1-2)Man(a1-3)[Gal(b1-4)GlcNAc(b1-3)Gal(b1-4)GlcNAc(b1-2)Man(a1-6)]Man(b1-4)GlcNAc(b1-4)GlcNAc
# Method in brief: as §1
# [16] = target: Gal(b1-4)GlcNAc(b1-3)Gal(b1-4)GlcNAc(b1-3)GalNAc
# Method in brief: as §1
# [17] = target: Gal(b1-4)GlcNAc(b1-3)Gal(b1-4)GlcNAc(b1-3)[Gal(b1-4)GlcNAc(b1-3)Gal(b1-4)GlcNAc(b1-6)]GalNAc
# Method in brief: as §1
# [18] = target: Gal(b1-6)Gal
# Method in brief: as §1
# [19] = target: Gal3S(b1-4)Glc
# Method in brief: as §1
# [20] = target: Gal3S(b1-4)GlcNAc
# Method in brief: as §1
# [21] = target: Gal3S(b1-4)[Fuc(a1-3)]Glc6S
# Method in brief: as §1
# [22] = target: Gal3S4S(b1-4)GlcNAc
# Method in brief: as §1
# [23] = target: Gal6S(b1-4)GlcNAc
# Method in brief: as §1
# [24] = target: GalNAc(b1-3)Gal(a1-6)Gal(b1-4)Glc
# Method in brief: as §1
# [25] = target: GalNAc(b1-4)GlcNAc(b1-2)Man
# Method in brief: as §1
# [26] = target: Glc(a1-4)Glc(a1-4)Glc(a1-4)Glc
# Method in brief: as §1
# [27] = target: GlcNAc(a1-4)Gal(b1-4)GlcNAc(b1-3)Gal(b1-4)[Fuc(a1-3)]GlcNAc(b1-3)Gal(b1-4)[Fuc(a1-3)]GlcNAc
# Method in brief: as §1
# [28] = target: GlcNAc(b1-3)Gal(b1-4)GlcNAc(b1-2)[GlcNAc(b1-3)Gal(b1-4)GlcNAc(b1-6)]Man(a1-6)[GlcNAc(b1-3)Gal(b1-4)GlcNAc(b1-2)Man(a1-3)]Man(b1-4)GlcNAc(b1-4)GlcNAc
# Method in brief: as §1
# [29] = target: GlcNAc(b1-3)Gal(b1-4)GlcNAc(b1-3)Gal(b1-4)GlcNAc(b1-2)Man(a1-3)[GlcNAc(b1-3)Gal(b1-4)GlcNAc(b1-3)Gal(b1-4)GlcNAc(b1-2)Man(a1-6)]Man(b1-4)GlcNAc(b1-4)GlcNAc
# Method in brief: as §1
# [30] = target: GlcNAc(b1-3)Gal(b1-4)GlcNAc(b1-3)[GlcNAc(b1-3)Gal(b1-4)GlcNAc(b1-3)]GalNAc
# Method in brief: as §1
# [31] = target: Fuc(a1-2)Gal(b1-4)[Fuc(a1-3)]GlcNAc(b1-2)Man(a1-3)[Fuc(a1-2)Gal(b1-4)[Fuc(a1-3)]GlcNAc(b1-2)Man(a1-6)]Man(b1-4)GlcNAc(b1-4)GlcNAc
# Method in brief: as §1
# [32] = target: Fuc(a1-2)Gal(b1-4)[Fuc(a1-3)]GlcNAc(b1-3)Gal(b1-4)[Fuc(a1-3)]GlcNAc
# Method in brief: as §1
# [33] = target: Fuc(a1-2)[Gal(a1-3)]Gal(b1-3)GlcNAc(b1-2)Man(a1-3)[Fuc(a1-2)[Gal(a1-3)]Gal(b1-3)GlcNAc(b1-2)Man(a1-6)]Man(b1-4)GlcNAc(b1-4)GlcNAc
# Method in brief: as §1
# [34] = target: Fuc(a1-2)[GalNAc(a1-3)]Gal(b1-4)Glc
# Method in brief: as §1
# [35] = target: Fuc(a1-2)[GalNAc(a1-4)]Gal(b1-4)GlcNAc
# Method in brief: as §1
# [36] = target: Gal(a1-3)Gal(b1-3)GlcNAc
# Method in brief: as §1
# [37] = target: Gal(a1-3)GalNAc
# Method in brief: as §1
# [38] = target: Gal(b1-4)GlcNAc(b1-3)Gal(b1-4)GlcNAc(b1-3)Gal(b1-4)GlcNAc
# Method in brief: as §1
# [39] = target: Gal6S(b1-4)GlcNAc6S
# Method in brief: as §1
# [40] = target: GalNAc(a1-3)Gal
# Method in brief: as §1
# [41] = target: GalNAc(b1-3)Gal
# Method in brief: as §1
# [42] = target: GalNAc(b1-3)Gal(a1-4)Gal(b1-4)GlcNAc
# Method in brief: as §1
# [43] = target: GalNAc(b1-3)Gal(a1-4)Gal(b1-4)GlcNAc(b1-3)Gal(b1-4)Glc
# Method in brief: as §1
# [44] = target: GalNAc(b1-4)GlcNAc
# Method in brief: as §1
# [45] = target: Glc(a1-6)Glc(a1-6)Glc
# Method in brief: as §1
# [46] = target: GlcNAc(b1-3)Gal(b1-4)GlcNAc(b1-3)Gal(b1-4)GlcNAc
# Method in brief: as §1
# [47] = target: GlcNAc(b1-3)[GlcNAc(b1-6)]GlcNAc(b1-4)GlcNAc
# Method in brief: as §1
# [48] = target: GlcNAc(b1-6)Gal(b1-4)GlcNAc
# Method in brief: as §1
# [49] = target: Man(a1-2)Man(a1-3)Man
# Method in brief: as §1
# [50] = target: Neu5Ac(a2-3)Gal(b1-3)GalNAc(b1-3)Gal(a1-4)Gal(b1-4)Glc
# Method in brief: as §1
# [51] = target: Neu5Ac(a2-3)Gal(b1-4)Glc
# Method in brief: as §1
# [52] = target: Neu5Ac(a2-3)Gal(b1-4)GlcNAc(b1-2)Man(a1-3)[GlcNAc(b1-2)Man(b1-4)GlcNAc(b1-2)Man(a1-6)]Man(b1-4)GlcNAc(b1-4)GlcNAc
# Method in brief: as §1
# [53] = target: Neu5Ac(a2-3)Gal(b1-4)GlcNAc(b1-3)Gal(b1-4)[Fuc(a1-3)]GlcNAc
# Method in brief: as §1
# [54] = target: Neu5Ac(a2-6)Gal(b1-4)GlcNAc(b1-2)Man(a1-3)[GlcNAc(b1-2)Man(a1-6)]Man(b1-4)GlcNAc(b1-4)GlcNAc
# Method in brief: as §1
# [55] = target: Neu5Ac(a2-8)Neu5Ac
# Method in brief: as §1
# [56] = target: Neu5Ac(b2-6)Gal(b1-4)GlcNAc
# Method in brief: as §1
# [57] = target: Neu5Gc(a2-3)Gal(b1-4)GlcNAc
# Method in brief: as §1
binder,measurement,setting,value
B1,glycan array binding signal (z-score),[1],0.548
same,glycan array binding signal (z-score),[2],1.8
same,glycan array binding signal (z-score),[3],-0.457
same,glycan array binding signal (z-score),[4],-1.39
same,glycan array binding signal (z-score),[5],-0.268
same,glycan array binding signal (z-score),[6],0.219
same,glycan array binding signal (z-score),[7],2.45
same,glycan array binding signal (z-score),[8],0.219
same,glycan array binding signal (z-score),[9],0.209
same,glycan array binding signal (z-score),[10],0.326
same,glycan array binding signal (z-score),[11],-0.657
same,glycan array binding signal (z-score),[12],0.121
same,glycan array binding signal (z-score),[13],-0.221
same,glycan array binding signal (z-score),[14],0.347
same,glycan array binding signal (z-score),[15],6.41
same,glycan array binding signal (z-score),[16],3.26
same,glycan array binding signal (z-score),[17],3.88
same,glycan array binding signal (z-score),[18],-0.435
same,glycan array binding signal (z-score),[19],0.114
same,glycan array binding signal (z-score),[20],-0.217
same,glycan array binding signal (z-score),[21],0.258
same,glycan array binding signal (z-score),[22],-0.526
same,glycan array binding signal (z-score),[23],-0.516
same,glycan array binding signal (z-score),[24],-0.551
same,glycan array binding signal (z-score),[25],-1.01
same,glycan array binding signal (z-score),[26],0.18
same,glycan array binding signal (z-score),[27],0.682
same,glycan array binding signal (z-score),[28],0.061
same,glycan array binding signal (z-score),[29],4.3
same,glycan array binding signal (z-score),[30],-0.255
B2,glycan array binding signal (z-score),[1],-0.112
same,glycan array binding signal (z-score),[31],-0.173
same,glycan array binding signal (z-score),[32],-0.407
same,glycan array binding signal (z-score),[33],-0.312
same,glycan array binding signal (z-score),[6],-0.198
same,glycan array binding signal (z-score),[34],-0.1
same,glycan array binding signal (z-score),[35],3.68
same,glycan array binding signal (z-score),[36],-0.253
same,glycan array binding signal (z-score),[37],0.053
same,glycan array binding signal (z-score),[38],-0.142
same,glycan array binding signal (z-score),[39],0.403
same,glycan array binding signal (z-score),[40],6.1
same,glycan array binding signal (z-score),[41],3
same,glycan array binding signal (z-score),[42],4.61
same,glycan array binding signal (z-score),[43],6.97
same,glycan array binding signal (z-score),[44],5.32
same,glycan array binding signal (z-score),[45],-0.343
same,glycan array binding signal (z-score),[27],0.158
same,glycan array binding signal (z-score),[46],-0.207
same,glycan array binding signal (z-score),[47],-0.467
same,glycan array binding signal (z-score),[48],-0.344
same,glycan array binding signal (z-score),[49],-0.3
same,glycan array binding signal (z-score),[50],-0.295
same,glycan array binding signal (z-score),[51],-0.186
same,glycan array binding signal (z-score),[52],-0.291
same,glycan array binding signal (z-score),[53],-0.158
same,glycan array binding signal (z-score),[54],-0.226
same,glycan array binding signal (z-score),[55],-0.215
same,glycan array binding signal (z-score),[56],-0.415
same,glycan array binding signal (z-score),[57],-0.366
